The values that follow come from ChEMBL document CHEMBL4888484, “Replenishing the malaria drug discovery pipeline: Screening and hit evaluation of the MMV Hit Generation Library 1 (HGL1) against asexual blood stage Plasmodium falciparum ,using a nano luciferase reporter read-out” (2022).

Hit rate of the full screen: of about 150,000 compounds, about 540 (0.36%) showed an effect of 50% or more. What follows is part of a selection rich in strong results, with near analogues and random picks from the rest.

In this experiment the test system is Plasmodium falciparum. Description: Primary screen in NF54 nanoGlo assay, in single point, at 2uM, 72h; a lower Z score goes with more inhibition. In kind it is functional, Erythrocyte. Conditions: timepoint 72 hour.
As usually defined, the % Inhibition is the drop in the measured response relative to a control, in per cent. As for `COc1ccc(N2CCN(C(=O)c3ccn4c(-c5ccccc5)nnc4c3)CC2)cc1`, the “% Inhibition” value is recorded as -3% and the Z score worked out at 0.29.
The matching figures for `C[N+]1(C/C=C/C(O)(c2ccccc2)c2ccccc2)CCCCC1`: 12% and -1.05.
The matching figures for `Cc1cccc2c(-c3cccc(C(N)=O)n3)c[nH]c12`: -6% and 1.19.
For `CC[C@@H](c1nc(-c2ccc(-n3nc(C)cc3N)cc2)no1)n1cccn1`, the “% Inhibition” value is -2% and the Z score amounted to 0.32.
The matching figures for `COc1ccc(CC(=O)N2CCCS(=O)(=O)C[C@H]2C2CC2)nc1`: -1% and 0.08.
In the case of `O=C(NC1CCc2[nH]cnc2C1)N[C@@H]1CCCc2ccccc21` (stereo not given in full), the “% Inhibition” value is given as 4% and the Z score is reported as -0.51.
Consider `COc1cccc(CCn2ccnc2C(C)C)c1`, for which the “% Inhibition” value was -4% and the Z score came to 0.93.
Taken in the same sequence, the figures for `COc1ncnc(OC)c1CNc1cnn(C)c1` were 35% and -0.52.
Take `O=C(Nc1ccc(Br)cn1)c1ccc(-c2ccc(Cl)c(Cl)c2)o1`: the “% Inhibition” value was 31% and the Z score was found to be -3.51.
Regarding `CC(C)(C)C1CCC(O)(CNC(=O)NC2CCC(O)CC2)CC1` (stereo not given), the “% Inhibition” value was 0% and the Z score is listed as -0.1.
The matching figures for `Cc1n[nH]c2c1CN(Cc1[nH]cc(C)c(=O)c1C)CC2`: -8% and 1.
Turning to `COc1ccc(-c2nccn3cc(C(=O)N4CCCCCC4)nc23)cc1`, the “% Inhibition” value came to 51% and the Z score turned out to be 0.03.
`Cc1cc(C2CCC(C(=O)NCC3CC3)CN2C(=O)NC(C)C)ccc1F` (stereo not given): the “% Inhibition” value was determined as 0% and the Z score was 0.
In the case of `Cn1nccc1[C@@H]1CN(C(=O)Nc2nsc3ccccc23)CCO1`, the “% Inhibition” value is -5% and the Z score is 0.53.
As to `COc1ccc(NC(=O)c2ccc3nn(CC(=O)Nc4ccc(F)cc4)c(=O)n3c2)cc1`, the “% Inhibition” value turned out to be -26% and the Z score is recorded as 2.29.
The matching figures for `Cc1c(C)n(C[C@@H](O)Cn2ccnc2C)c2c(Cl)cccc12`: -5% and 0.7.
Consider `C[C@]1(C(=O)Nc2cn[nH]c2)CCCN(C(=O)c2ccccc2)C1`, for which the “% Inhibition” value is reported as -8% and the Z score stood at 1.66.
Taken in the same sequence, the figures for `CCOC(=O)c1c(CN2CCCC2)n(C)c2cc(-c3cccnc3)c(O)c(Cn3ccnc3)c12` were 58% and -10.36.
Taken in the same sequence, the figures for `O=C(Cc1ccc(Cl)cc1)Nc1cnc(-n2ccnc2)nc1` were 4% and -0.61.
Taken in the same sequence, the figures for `CNC(=O)c1cc(S(=O)(=O)N2CC=CC2)cn1C` were -4% and 0.78.
As to `O=C(CNC(=O)c1cnccn1)NCCc1c[nH]c2ccc(F)cc12`, the “% Inhibition” value is listed as -5% and the Z score is recorded as 0.67.
Turning to `COc1ccc(-c2oc(C)c(C)[n+]2[O-])cc1OC`, the “% Inhibition” value turned out to be 71% and the Z score is 0.43.
On to `CC1CC(C(=O)NCC2CCCCC2)c2ccccc2N1` (stereo not given), for which the “% Inhibition” value is listed as 3% and the Z score is -0.43.
The matching figures for `Cc1nc(N2CCCC2C(=O)N2CCC(C(O)Cc3ccccc3)CC2)nc2ccccc12` (stereo not given): -15% and 1.71.
For `CCS(=O)(=O)C1CCN(Cc2cn(-c3ccc(F)c(Cl)c3)nn2)CC1`, the “% Inhibition” value was 8% and the Z score was -0.85.
Taken in the same sequence, the figures for `C[C@@H](CN1CCc2ccccc2C1)NC(=O)c1cnc2c(c1)CCCC2` were -3% and 0.47.
Taken in the same sequence, the figures for `CC(=O)Nc1ccc(C)cc1S(=O)(=O)N1CC=C(c2c(C)n(Cc3ccccc3C)c3ccccc23)CC1` were 92% and -8.31.
As for `OC(CNC1CCCNc2ccccc21)c1ccc(Cl)s1` (stereo not given), the “% Inhibition” value amounted to 57% and the Z score is -4.74.
`Cc1cccc(Cl)c1NC(=O)N1CCS(=O)(=O)[C@@H](C)C1`: the “% Inhibition” value was -5% and the Z score was 0.54.
Consider `CCN(CC)CCNCc1cccc(Cl)c1Cl`, for which the “% Inhibition” value is reported as -2% and the Z score is 0.28.
As to `CC(C)C(=O)NCC(=O)N1CC[C@@]2(CCCN(CCCc3ccccc3)C2)C1`, the “% Inhibition” value is -7% and the Z score was 1.41.
On to `CCc1nc2cc(N3CCC(C(=O)Nc4ccc5c(c4)OCO5)CC3)cnc2nc1CC`, for which the “% Inhibition” value turned out to be 73% and the Z score is reported as -0.75.
Regarding `C[C@H](Nc1ccc(C#N)cn1)c1cccc(-n2cccn2)c1`, the “% Inhibition” value was 0% and the Z score is recorded as 0.03.
In the case of `O=C(OCC(F)(F)F)N1CCOCC1`, the “% Inhibition” value is given as 1% and the Z score is given as -0.08.
Taken in the same sequence, the figures for `COc1ccc(C(=O)c2ccccc2C(=O)Nc2cn[nH]c2)cc1` were -8% and 1.57.
Taken in the same sequence, the figures for `c1nc(NCCC2CCCCC2)c2cnoc2n1` were 7% and -0.88.
Turning to `CCOC(=O)c1c(-c2ccccc2)n(C)c2cc(-c3cccnc3)c(O)cc12`, the “% Inhibition” value is reported as 9% and the Z score worked out at -1.7.
As to `CCc1cc2c(N3CC(c4ncc(C5CC5)cn4)C3)ncnc2s1`, the “% Inhibition” value was 0% and the Z score is on record as -0.06.
The matching figures for `CCN=C(NCc1noc(C)n1)NCc1ccccc1OC(C)(C)C`: -6% and 0.55.
The matching figures for `CN(Cc1ccccc1)C(=O)c1nc2ccccc2s1`: -10% and 1.35.
